The results in this text go back to PubChem BioAssay (NCATS).

Where “and” joins values, the source holds several entries; their conditions need not be identical. Equal values may be shown once. Results filed as inconclusive are left out. Calls of active or inactive are those of the source. Calls come from the whole dose curve; as a rule, active = well fitted cell-killing curve with a large enough effect; inconclusive = small, poorly fitted or top-dose-only effect, or effect the other way; inactive = no such curve, though single readings can be large or run the other way.
Potency is the fitted concentration of half-maximal effect.

A short description of the assay: Viability qHTS for spleen associated tyrosine kinase inhibitor (SYKi) naive MV4-11 cells (AID 1963823). Note: nearly all actives have a fitted effect of over 40% in size. Conditions: MV4-11 AML viability, CellTiter-Glo luminescence, 72 h; series mostly up to 45 µM; viability (% of control): at the top concentration. From the text:
Department of Medicine, Hematology/Oncology
University Hospital Frankfurt, Germany.
Trials have shown promising clinical activity of the selective SYK inhibitor entospletinib in patients with high expressing HOXA9/MEIS1 acute leukemias. As the development of resistance mechanisms is a common problem in the use of targeted drugs, we performed a chemical library screen to identify drug sensitivities in SYK inhibitor resistant AML cells. […] Glucocorticoids are potent immunosuppressants which work in part by inhibiting the transcription of cytokine genes.
Described herein is a viability screen to look for activity in the SYK inhibitor naive cell line against four NCATS compound libraries (MIPE 5.0, NPC, NPACT, and Kinase) totaling 11372 compounds. Active hits were reacquired for confirmation and further secondary assay testing.
SEQUENCE No. (e.g., 1, 2, 3, etc.); […] (e.g., Cells, Incubation, Reagent, etc.); VALUE; DESCRIPTION.
1; Media; 2uL; white, solid-bottom Corning assay plate.
2; Compounds; 23nL; Echo acoustic dispenser.
3; Cell; 5uL; 500 cells per well.
4: Incubation; 72hr; 37 C, 5% CO2, 95% humidity.
5; Reagent; 3uL; CellTiter-Glo reagent (Promega).
6; Incubation; 10min; room temperature.
7; Detection; Luminescence; ViewLux plate reader (PerkinElmer).
NOTES (numbers refer to Sequence numbers above
1. Quantitative high-throughput screening (qHTS) of small molecule compounds was conducted on naive SYKi MV4-11 cell line.
2. Twenty-three nanoliter of small molecule compounds were added to each assay plates using the Echo acoustic dispenser (Beckman Coulter).
3. Cells were seeded into the assay plates at a final density of 500 cells in 5uL of media per well using the Multi-drop Combi dispenser.
4. Plates were covered with stainless steel gasketed lids and incubated for 72 hours at standard cell culture conditions.
5. Viability was assessed by adding 3uL of CellTiter-Glo detection reagent (Promega).
6. Plates were covered with gasket lids and incubated for 10 minutes at room temperature.
7. Luminescence was measured on a ViewLux plate reader (PerkinElmer).
On to `CN1C(=O)CC(C)(c2ccccc2)C1=O` (stereo not given), for which the “viability (% of control)” value was 92.3% (inactive).

On to `CC[C@@]1(O)C(=O)OCc2c1cc1n(c2=O)Cc2c-1nc1ccccc1c2/C=N/OC(C)(C)C`, for which the Potency was 0.0084 µM (active).

Consider `CN1CCC(c2c(O)cc(O)c3c(=O)cc(-c4ccccc4Cl)oc23)C(O)C1` (stereo not given), for which the Potency was 0.259 µM (active).

On to `Nc1ccccc1NC(=O)c1ccc(CNC(=O)OCc2cccnc2)cc1`, for which the Potency is 651 nM (active) and 742 nM (active).

For `CC1OC(O[C@H]2CC[C@@]3(C)C(CC[C@]4(C)C3CC=C3C5CC(C)(C)CC[C@]5(C(=O)OC5OC(CO)C(OC6OCC(OC7OCC(O)C(O)C7O)C(O)C6O)C(O)C5O)CC[C@]34C)C2(C)C)C(O)C(O)C1OC1OC(CO)C(O)C(OC2OC(CO)C(O)C(O)C2O)C1O` (stereo not given in full), the viability (% of control) was 54.2% [at 9.25 µM] (inactive).

For `Cc1nnc(C(C)C)n1C1CC2CCC(C1)N2CCC(NC(=O)C1CCC(F)(F)CC1)c1ccccc1` (stereo not given), the “viability (% of control)” value was 74.4% (inactive).

With `CCn1c(-c2nonc2N)nc2c(C#CCO)ncc(OCCCN)c21`, the Potency was 0.58 µM (active).

On to `O=C(NCCN1CCC(n2c(=O)[nH]c3ccccc32)CC1)c1cc2cc(F)ccc2[nH]1`, for which the Potency was 18.4 µM (active).

With `CC[N+](C)(C)c1cccc(O)c1`, the “viability (% of control)” value was 76% (inactive).

For `COc1ccc2c(c1)O[C@H](O[C@@H]1O[C@H](CO)[C@@H](O)[C@H](O)[C@H]1O)C(=O)N2`, the “viability (% of control)” value is 97.8% (inactive).

`COc1ccc(-c2nc(-c3cc(C(F)(F)F)cc(C(F)(F)F)c3)n(Cc3ccc(C(N)=O)cc3)c2-c2ccc(OC)cc2)cc1`: the Potency was 7.31 µM (active).

As to `CC(NC(CCc1ccccc1)C(=O)O)C(=O)N1C(=O)N(C)CC1C(=O)O` (stereo not given), the “viability (% of control)” value is 85.1% (inactive).

Take `O=C(O)CNC(=O)c1nc(Cl)c2ccccc2c1O`: the “viability (% of control)” value is 63.8% (inactive).

On to `COc1cccc(OC)c1-c1nc(C(=O)N[C@@H](CC(C)C)C(=O)O)cn1-c1ccnc2cc(Cl)ccc12`, for which the “viability (% of control)” value was 67.3% (inactive).

Consider `COc1ccc(C2C(=O)c3ccccc3C2=O)cc1`, for which the “viability (% of control)” value was 107% (inactive).

For the compound `CC1(C)O[C@@]2(C)CC[C@@H]1C[C@@H]2OC1OC(CO)C(O)C(O)C1O` (stereo not given in full), the “viability (% of control)” value was 62.9% (inactive).

In the case of `CNC(=O)c1c(F)cccc1Nc1nc(Nc2cc3c(cc2OC)CCN3C(=O)CN(C)C)nc2[nH]ccc12`, the Potency was 2.59 µM (active) and 4.68 µM (active).

Regarding `CC(NCCC(c1ccccc1)c1ccccc1)c1ccccc1` (stereo not given), the Potency is 13.3 µM (active).

With `CC(=O)O[C@]1(C(C)=O)CC[C@H]2[C@@H]3C[C@H](C)C4=CC(=O)CC[C@]4(C)[C@H]3CC[C@@]21C`, the Potency is 8.41 µM (active) and 13.2 µM (active).

Regarding `Cc1occc(=O)c1O[C@@H]1O[C@H](CO)[C@@H](O)[C@H](O)[C@H]1O`, the “viability (% of control)” value is 89% (inactive).

In the case of `O=C(/C=C/c1ccccc1)O[C@@H]1[C@@H](CO)O[C@@](CO)(O[C@H]2O[C@H](CO)[C@@H](O)[C@H](O)[C@H]2O)[C@H]1O`, the “viability (% of control)” value is 92.8% [at 17.3 µM] (inactive).

In the case of `O=C(O[C@@H]1O[C@H](CO)[C@@H](O)[C@H](O)[C@H]1O)c1ccccc1`, the “viability (% of control)” value was 93.8% (inactive).

As for `C[C@@]12CC3(S(=O)(=O)O)OC(O1)[C@]1(COC(=O)c4ccccc4)[C@H]3C[C@]21O[C@@H]1O[C@H](CO)[C@@H](O)[C@H](O)[C@H]1O`, the “viability (% of control)” value is 82.2% [at 17.3 µM] (inactive).

In the case of `C=C1CC[C@@]2(OC1)O[C@H]1CC3C4CC=C5C[C@@H](O[C@@H]6O[C@@H](C)[C@H](O)[C@@H](O)[C@H]6O)C[C@@H](O[C@@H]6O[C@H](C)[C@H](O)[C@H](O)[C@H]6O[C@@H]6O[C@@H](C)[C@H](O)[C@@H](O)[C@H]6O)[C@]5(C)C4CC[C@]3(C)[C@H]1[C@@H]2C` (stereo not given in full), the viability (% of control) was 70.4% [at 9.25 µM] (inactive).

As to `C=C(C(=O)O)C1CCC2(C)CCCC(C)(O)C2C1` (stereo not given), the “viability (% of control)” value was 63.3% (inactive).

For `Cc1ccccc1N1CCN(S(=O)(=O)C[C@]23CC[C@H](C[C@@H]2NC(=O)[C@@H](N)CCS(C)(=O)=O)C3(C)C)CC1`, the “viability (% of control)” value was 70.8% (inactive).

For `O=C(c1ccc(Cl)c([N+](=O)[O-])c1)N1CCN(c2ccccc2F)CC1`, the Potency was 23.1 µM (active).

`CC(=O)NC(C)c1ccc(Oc2ccc(OC(C)C)cc2)cc1` (stereo not given): the Potency was 10.8 µM (active).

`O[C@@H](COc1cccc2ncccc12)CN1CCN(C2c3ccccc3[C@@H]3[C@H](c4ccccc42)C3(F)F)CC1` (stereo not given in full): the Potency is 5.9 µM (active) and 9.2 µM (active).

As to `COC(=O)[C@@H]1C2CC3c4[nH]c5ccccc5c4CCN3CC2CC[C@@H]1O` (stereo not given in full), the “viability (% of control)” value is 69.4% (inactive).

In the case of `COCCCNCC1COc2ccccc2O1` (stereo not given), the “viability (% of control)” value was 66.8% (inactive).

As to `C=CC1(C)C=C2CC[C@H]3[C@@](C)(C(=O)O)CCC[C@]3(C)C2CC1` (stereo not given in full), the Potency is 1.61 µM (active).

On to `C=CC(C)(O)CC/C=C(\C)C(=O)O[C@@H]1[C@@H](O)[C@H](OC(C)(C=C)CC/C=C(\C)C(=O)O[C@@H]2O[C@H](CO)[C@@H](O)[C@H](O)[C@H]2O)O[C@H](CO)[C@H]1OC(=O)/C(C)=C/CCC(C)(O)C=C` (stereo not given in full), for which the viability (% of control) is 87.6% [at 9.25 µM] (inactive).

With `CC1(C)CCC(C)(C)c2cc([C@@H](O)C(=O)Nc3ccc(C(=O)O)cc3F)ccc21`, the Potency was 4.11 µM (active).

In the case of `OCC(CO)(CO)NCC(O)Cn1c2ccc(Cl)cc2c2cc(Cl)ccc21` (stereo not given), the Potency is 20.6 µM (active).

With `CN1c2ccccc2C(=O)N2CCc3c([nH]c4ccccc34)C21` (stereo not given), the Potency was 1.64 µM (active).

On to `Nc1nc2c(ncn2COCCO)c(=O)[nH]1`, for which the Potency entry was “inactive”.

Regarding `CC1(C)S[C@@H]2[C@H](NC(=O)[C@H](NC(=O)N3CCN(S(C)(=O)=O)C3=O)c3ccccc3)C(=O)N2[C@H]1C(=O)O`, the “viability (% of control)” value was 73.9% (inactive).

Turning to `Nc1ccc(S(=O)(=O)NC(=O)c2ccccc2)cc1`, the “viability (% of control)” value was 66.2% (inactive).

As to `C[C@@H](Nc1ncnc2[nH]c(-c3ccc(O)cc3)cc12)c1ccccc1`, the Potency is 4.11 µM (active) and 7.42 µM (active).
